The entries come from a sample that favours hits as a whole.
ST2 IL33 inh: IL1RL1 inhibition; inhibition, % for hits at 17 µM; AID 1259354; 78,000 tested, 2.3% active; Q01638; AlphaLISA ST2-Fc/biotin-IL-33 interaction, 1 h; in the data active means inhibition above about 30%
Target sequence (Q01638 whole entry, looked up): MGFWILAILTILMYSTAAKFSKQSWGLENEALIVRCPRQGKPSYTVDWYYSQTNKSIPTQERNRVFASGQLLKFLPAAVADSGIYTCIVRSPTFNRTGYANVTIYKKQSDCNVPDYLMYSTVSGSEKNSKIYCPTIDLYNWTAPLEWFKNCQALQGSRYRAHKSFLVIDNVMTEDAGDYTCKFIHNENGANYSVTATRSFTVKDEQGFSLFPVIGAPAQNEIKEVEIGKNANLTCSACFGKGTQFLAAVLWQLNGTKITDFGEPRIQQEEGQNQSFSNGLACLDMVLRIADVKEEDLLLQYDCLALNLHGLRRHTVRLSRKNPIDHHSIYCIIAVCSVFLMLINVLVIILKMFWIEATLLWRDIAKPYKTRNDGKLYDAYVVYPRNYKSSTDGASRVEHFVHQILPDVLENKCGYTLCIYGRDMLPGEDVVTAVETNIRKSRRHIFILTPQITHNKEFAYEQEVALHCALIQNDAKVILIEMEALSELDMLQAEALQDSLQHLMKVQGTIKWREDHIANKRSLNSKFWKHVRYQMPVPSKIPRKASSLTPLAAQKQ
A number is an active result; 0 = inactive.

SMILES	ST2 IL33 inh
COc1ccc(C(c2c(O)c3ccccc3oc2=O)c2c(C)n(C)n(-c3ccccc3)c2=O)cc1 (stereo not drawn)	0
C#CCN(C)C[C@H]1CN2CC[C@H]1C[C@@H]2CNC(=O)Nc1ccsc1	0
COc1ccccc1-c1cc([C@H]2CN3CC[C@H]2C[C@@H]3COC(=O)Nc2ccccc2)nc(C)n1	0
Cc1c(C(c2ccccc2Cl)c2c(O)c3ccccc3oc2=O)c(=O)n(-c2ccccc2)n1C (stereo not drawn)	0
CCC(CC)c1cc([C@H]2CN3CC[C@H]2C[C@@H]3CNC(=O)C2CC2)nc(-c2ccncc2)n1	0
CN1C(=O)C2(CCCN(Cc3cccnc3N)C2)c2ccccc21 (stereo not drawn)	0
CN1CCN(Cc2cccc([N+](=O)[O-])c2)CC1	0
O=C(CN1C(=O)CN=C(c2ccccc2)c2cc(Cl)ccc21)Nc1cccc(C(F)(F)F)c1	0
Cc1ccccc1-n1c(/C=C2\C(=O)N(C)c3ccccc32)nc2ccccc2c1=O	49.0%
CCCNC(=O)OC[C@H]1C[C@@H]2CCN1C[C@@H]2c1cc(-c2ccccc2OC)nn1C	0
CCN(CC)C(=O)Cn1cc(/C=C2\C(=O)NC(=O)N(c3ccccc3F)C2=O)c2ccccc21	0
O=c1ccc(-c2ccc(Cl)cc2)c2n1C[C@H]1C[C@@H]2CN(S(=O)(=O)c2cccs2)C1	0
C=CCNC(=O)NC[C@H]1C[C@@H]2CCN1C[C@@H]2c1cc(-c2ccco2)nc(C)n1	0
CN(N=O)c1cc(O)ccc1O	0
Cc1ccccc1-n1c(Cc2ccccc2)nc2ccccc2c1=O	0
CN1CCC(O)(c2ccccc2)C(C(=O)c2ccccc2)C1 (stereo not drawn)	0
O=[N+]([O-])c1ccc(N2CCN(Cc3cccc(Cl)c3)CC2)cc1	36.0%
Cc1cccc(-n2c(-c3cccnc3)nc3ccccc3c2=O)c1	46.0%
COc1ccc(S(=O)(=O)NC[C@H]2C[C@@H]3CCN2C[C@@H]3CN2CCN(c3ccccn3)CC2)cc1	0
Cc1ccccc1CN1CCN(c2ccc([N+](=O)[O-])cc2)CC1	36.0%
O=[N+]([O-])c1ccc(N2CCN(Cc3ccc(Cl)cc3)CC2)cc1	0
O=C(c1ccccc1)c1cc(Cl)ccc1NC(=O)c1cc2ccccc2oc1=O	0
CCC1=CC2CN3CCc4c([nH]c5ccccc45)[C@@](C(=O)OC)(C2)[C@@H]13	0
Fc1ccccc1N1CCN(Cc2ccc(Cl)cc2)CC1	0
Cc1cccc(-n2c(/C=C3\C(=O)Nc4ccccc43)nc3ccccc3c2=O)c1	0
SMILES	ST2 IL33 inh
COc1ccc(N=Cc2cc3c(cc2O)OC(N)=C(C#N)C3c2ccco2)cc1 (stereo not drawn)	30.0%
COc1ccc(-c2cc([C@H]3CN4CC[C@H]3C[C@@H]4CNC(=O)c3ccc(C)cc3)n(C)n2)cc1OC	0
Cn1cc(/C=C(\C#N)[N+](=O)[O-])c2ccccc21	0
NC(=O)c1ccc(OCC(O)CN2CC=C(c3ccc(F)cc3)CC2)cc1 (stereo not drawn)	0
CCOc1ccc(N2C(=O)CC(=O)NC2=O)cc1	0
O=c1c2ccccc2nc(/C=C/c2ccccc2)n1-c1ccccc1F	0
Brc1cccc(CN2CCN(c3ccccc3)CC2)c1	31.0%
Cc1nc(-c2cccs2)cc([C@H]2CN3CC[C@H]2C[C@@H]3CNC(=O)CCCC(=O)O)n1	0
C(#CCN1CCCCC1)COC/C=C/c1ccccc1	0
O=[N+]([O-])c1ccccc1CN1CC=C(c2ccc(F)cc2)CC1	30.0%
CSc1cccc(NC(=O)NC[C@H]2C[C@@H]3CCN2C[C@@H]3CN2CCN(C)CC2)c1	0
S=C(NC[C@H]1C[C@@H]2CCN1C[C@@H]2CN1CCCCC1)Nc1ccc(-n2cccn2)cc1	0
CN(C)c1ccc(CN2CCN(c3ccc(F)cc3)CC2)cc1	38.0%
CNc1ccnc(NCCC23CCCN2CCC3)n1	0
O=[N+]([O-])c1ccc(N2CCN(Cc3ccc(O)cc3)CC2)cc1	0
O=[N+]([O-])c1ccc(N2CCN(Cc3ccc(F)c(Br)c3)CC2)cc1	31.0%
O=C(NC[C@H]1C[C@@H]2CCN1C[C@@H]2CN1C[C@@H]2C[C@H](C1)c1cccc(=O)n1C2)c1ccc2c(c1)OCO2	0
CSCC(=O)N1C[C@@H]2C[C@H](C1)c1ccc(-c3ccccc3CN(C)C)c(=O)n1C2	0
CN1CCN(Cc2ccccc2[N+](=O)[O-])CC1	0
